Source: PubChem
GAA inh: qHTS Assay for Inhibitors of Human alpha-Glucosidase as a Potential Chaperone Treatment of Pompe Disease. purified human GAA, 4-MU-alpha-glucoside fluorescence. 200,000 tested, 0.005% active. Lysosomal alpha-glucosidase (Homo sapiens), P10253. Potency, µM (doses to about 76.9 µM), inactives show top-dose activity change, negative = inhibition, hits mostly inhibitors;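 also: potency is read from the fitted curve at half-maximal effect; plate controls were uninhibited enzyme wells for no effect and no-enzyme background for full effect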
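Activity normalized between no-enzyme (basal) and enzyme-only wells. Conditions: 4 nM human enzyme, 400 uM fluorogenic substrate, citrate/phosphate pH 5.0 with Tween-20, 20 min room temperature, compounds up to 77 uM.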
N370S GC mod: qHTS Assay for Inhibitors and Activators of N370S glucocerebrosidase as a Potential Chaperone Treatment of Gaucher Disease. N370S GC spleen homogenate, 4MU-glucoside fluorescence. Potency, µM (top dose mostly 59.4 µM), for the others: top-dose activity change, negative = inhibition, hits mostly inhibitors. 330,000 tested, 0.092% active. AID 2101, 2009;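 also: potency is read from the fitted curve at half-maximal effect; 0% = full enzyme activity and -100% = no enzyme basal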
GLA spleen mod: qHTS Assay for Inhibitors and Activators of Human alpha-Galactosidase From Spleen Homogenate. Alpha-galactosidase A (Homo sapiens), P06280. human spleen homogenate, 4MU-alpha-Gal fluorescence, 40 min. Potency, µM (top dose mostly 80 µM), inactives show at the top dose activity change, negative = inhibition, most hits filed as inhibitors. 240,000 tested, 0.008% active. AID 2107, 2009;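 also: potency is read from the fitted curve at half-maximal effect; 0% = enzyme with vehicle and -100% = no enzyme basal signal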
Target sequence (P06280 32-429 limits assumed): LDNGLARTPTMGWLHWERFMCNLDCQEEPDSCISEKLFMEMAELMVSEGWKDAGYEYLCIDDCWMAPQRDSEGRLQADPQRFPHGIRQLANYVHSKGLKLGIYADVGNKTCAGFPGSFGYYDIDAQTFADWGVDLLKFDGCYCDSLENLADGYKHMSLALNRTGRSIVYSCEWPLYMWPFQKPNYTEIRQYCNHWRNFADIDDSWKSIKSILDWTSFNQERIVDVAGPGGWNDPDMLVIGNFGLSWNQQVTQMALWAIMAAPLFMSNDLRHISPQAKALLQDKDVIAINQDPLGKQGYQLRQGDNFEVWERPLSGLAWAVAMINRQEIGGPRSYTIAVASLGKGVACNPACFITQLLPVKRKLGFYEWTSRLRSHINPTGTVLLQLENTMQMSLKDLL
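Spleen homogenate 1 ug + cpd (titration) + 4-MU-alpha-D-galactopyranoside 1 mM; 37C 40 min; 50 mM citrate/phosphate pH 5.0, 0.01% Tween-20; stop pH 10; fluorescence 365/440; AC50 via Hill.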
GAA spleen mod: qHTS Assay for Inhibitors and Activators of Human alpha-Glucosidase From Spleen Homogenate. human spleen homogenate, 4-MU-alpha-glucoside fluorescence. Potency, µM (highest dose often 79.9 µM), without a hit: top-dose activity change, negative = inhibition, actives largely listed as inhibitors. 240,000 tested, 0.006% active. AID 2112, 2009. Lysosomal alpha-glucosidase (Homo sapiens), P10253;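 also: potency is read from the fitted curve at half-maximal effect; 0% = enzyme with vehicle and -100% = no enzyme basal signal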
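AC50 values come from Hill-equation fits of concentration-response data, normalized to no-enzyme and full-activity controls. Enzyme source: 1 ug human spleen homogenate; 1 mM fluorogenic 4-MU glucoside, pH 5.0 citrate buffer, 37 C, 40 min.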
GAA glycogen: qHTS Assay for Inhibitors and Activators of Human alpha-Glucosidase Cleavage of Glycogen | AID 2100, 2009 | recombinant GAA, glycogen substrate, Amplex Red glucose oxidase fluorescence | Potency, µM (doses to about 76.4 µM), for the others: top-dose activity change, negative = inhibition, most hits filed as inhibitors | 300,000 tested, 0.38% active | Lysosomal alpha-glucosidase (Homo sapiens), P10253;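 also: potency is read from the fitted curve at half-maximal effect; 0% = full enzyme reaction and -100% = no-enzyme basal signal; the screen sought inhibitors and activators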
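Recombinant human enzyme (4 nM); glycogen substrate; 37 C, 40 min, pH 5.0. Readout: coupled glucose oxidase/Amplex Red fluorescence.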
GLA inh pH 4.5: qHTS Assay for Inhibitors of Human alpha-Galactosidase at pH 4.5 | AID 1467, 2008 | purified enzyme, 4-MU-alpha-Gal fluorescence, pH 4.5 | activity change, negative = inhibition, % at 105 µM | 230,000 tested, under 10 active | Alpha-galactosidase A (Homo sapiens), P06280;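 also: 0% = full activity with enzyme and -100% = basal without enzyme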
Starred values were filed as active, the others as inactive; [ ] = another dose, or the depositor's remark. Most compounds without a hit are left out; they make up all but 0.41% or so of the library. Calls follow the shape of the dose curve; as a rule, active = well fitted curve in the direction sought with a large enough effect; inconclusive = small, poorly fitted or top-dose-only effect, or another doubt; inactive = no such curve, though single readings can be large; an effect the other way counts as inactive or inconclusive.

Results for COc1ccc(NC(=O)NS(=O)(=O)c2ccc(C)cc2)c(OC)c1 ?
GAA inh: 0.5%; N370S GC mod: 11.7%; GLA spleen mod: 4.8%; GAA spleen mod: 10.2%; GAA glycogen: 25.1µM*; GLA inh pH 4.5: 5.2

How did Cc1ccn2c(Nc3ccc4c(c3)OCO4)c(-c3ccc(Cl)cc3)nc2c1 do in these assays?
GAA glycogen: -13.5%[76.3 µM]

What do the screens show for `CC(NC(=O)Nc1ccccc1O)(C(F)(F)F)C(F)(F)F`?
GAA inh: -11.9%; N370S GC mod: 2.7%; GLA spleen mod: 6.1%; GAA spleen mod: 2.6%; GAA glycogen: 15.8µM*; GLA inh pH 4.5: -14.4

How did C=CC[n+]1c(-c2ccccc2)csc1NC(C)(C)C do in these assays?
GAA inh: -3.2%; N370S GC mod: -1.5%; GLA spleen mod: -6.5%; GAA spleen mod: -8.7%; GAA glycogen: 6.5%; GLA inh pH 4.5: -8.1

Results for Cn1c(=O)c2c(-c3ccccc3Cl)n(-c3cc(Cl)ccc3O)cc2n(C)c1=O ?
GAA glycogen: -11.2%[76.3 µM]

How did O=C1CN(C(=O)c2ccccc2C(F)(F)F)C(c2ccccc2)c2cc(F)ccc2N1 (stereo not drawn) do in these assays?
GAA glycogen: -2.2%[76.3 µM]

How did NNC(=O)c1nn(-c2ccc(Cl)cc2)cc1O do in these assays?
GAA inh: 8.5%; N370S GC mod: -22.0%; GLA spleen mod: -3.5%; GAA spleen mod: -6.5%; GAA glycogen: 28.2µM*; GLA inh pH 4.5: 5.8

What do the screens show for `O=C(NNC(=O)c1cc(O)c(O)c(O)c1)NC1CCCCC1`?
GAA inh: -5.7%; N370S GC mod: 4.2%; GLA spleen mod: -2.1%; GAA spleen mod: -10.2%; GAA glycogen: 7.94µM*; GLA inh pH 4.5: 10.0

What do the screens show for `O=C1OC2(c3cc(I)c(O)c(I)c3Oc3c2cc(I)c(O)c3I)c2c(Cl)c(Cl)c(Cl)c(Cl)c21`?
N370S GC mod: -0.2%; GLA spleen mod: 8.0%; GAA spleen mod: 1.4%

How did O=C(/C=C/Nc1ccccc1Oc1ccccc1)c1ccco1 do in these assays?
GAA inh: -5.5%; N370S GC mod: 5.6%; GLA spleen mod: -8.3%; GAA spleen mod: -2.9%; GAA glycogen: -10.2%; GLA inh pH 4.5: -7.2

How did O=C(Cn1cnc2c(nc3n2CCCCC3)c1=O)Nc1ccc(F)c(Cl)c1 do in these assays?
GAA glycogen: -10.1%[76.3 µM]

How did Cc1ccc(NC(=S)NNC(=S)NCc2ccccc2)cc1 do in these assays?
GAA inh: -4.5%; N370S GC mod: 9.9%; GLA spleen mod: -10.7%; GAA spleen mod: -5.7%; GAA glycogen: 31.6µM*; GLA inh pH 4.5: 1.0

What do the screens show for `CCNC(=O)C1CCCN(c2nn3cc(-c4ccc(C)cc4)nc3s2)C1` (stereo not drawn)?
GAA glycogen: -4.0%[76.3 µM]

How did COc1cc(NC(=O)N2c3ccccc3Sc3ccccc32)c(C(=O)O)cc1OC do in these assays?
N370S GC mod: 6.9%

Results for CC(C)(Cc1ccc(O)cc1)NC(=O)CC(=O)N=Nc1c(O)[nH]c2cc(Br)ccc12 ?
GAA inh: -0.6%; N370S GC mod: 11.2µM*; GLA spleen mod: -4.7%; GAA spleen mod: 1.5%; GAA glycogen: 11.6%; GLA inh pH 4.5: -1.3

What do the screens show for `CC(C)c1cc(NC(=O)C(C)(C)C)cc(C(C)C)c1O`?
GAA inh: -9.6%; N370S GC mod: 3.1%; GLA spleen mod: 5.1%; GAA spleen mod: -3.4%; GAA glycogen: 31.6µM*; GLA inh pH 4.5: -3.2

What do the screens show for `COC(=O)c1[nH]c2ccccc2c1NC(=O)Oc1ccccc1`?
GAA inh: -0.9%[15.4 µM]; N370S GC mod: -5.6%; GLA spleen mod: 0.4%; GAA spleen mod: -0.8%; GAA glycogen: -17.3%; GLA inh pH 4.5: -2.5

Results for Cc1ccc2c(c1)c1c(n2CC(O)CNC(CO)(CO)CO)CCCC1 (stereo not drawn) ?
GAA inh: -6.9%; N370S GC mod: 11.2µM*; GLA spleen mod: -4.9%; GAA spleen mod: -1.4%; GAA glycogen: 24.8%; GLA inh pH 4.5: -8.8

What do the screens show for `O=C(O)c1ccccc1NC(=O)N1c2ccccc2Sc2ccccc21`?
GAA glycogen: 17.8µM*

What do the screens show for `O=C(NNC(=O)c1cccs1)c1ccco1`?
GAA inh: inconclusive; N370S GC mod: 2.8%; GLA spleen mod: 19.0%; GAA spleen mod: 3.6%; GAA glycogen: 3.6%; GLA inh pH 4.5: -2.2

What do the screens show for `CCC1CCCCN1C(=O)CSc1nnc(-c2ccc(OC)c(OC)c2)o1` (stereo not drawn)?
GAA glycogen: 13.8%[76.3 µM]

How did CC(=O)c1ccc(N2CCOCC2)cc1O do in these assays?
N370S GC mod: -0.1%; GLA spleen mod: -3.2%; GAA spleen mod: 2.0%

What do the screens show for `O=C(/C=C/c1ccc(O)c(O)c1)c1ccc(O[C@@H]2O[C@H](CO)[C@@H](O)[C@H](O)[C@H]2O)c(O)c1O`?
N370S GC mod: -24.5%; GLA spleen mod: -8.4%; GAA spleen mod: inconclusive

What do the screens show for `CN(C)c1ccc(N/C=C/C(=O)c2ccco2)cc1`?
GAA inh: 5.3%; N370S GC mod: 3.8%[12.8 µM]; GLA spleen mod: 1.4%; GAA spleen mod: 2.0%; GAA glycogen: 12.6µM*; GLA inh pH 4.5: -5.4
